Tested on: Vero E6 infected with SARS-CoV-2
Assay: inhibition of SARS-CoV-2 cytopathic effect; higher = more antiviral protection, active = above 15
Settings: 48 h

Measured: inhibition of SARS-CoV-2 cytopathic effect

CCN(CC)CCOCCOC(=O)C1(c2ccccc2)CCCC1 [carbetapentane]
inactive: 1 nM -0.34% | 8.33 nM 0.73% | 100 nM 1.1% | 833.33 nM 1.39% | 10000 nM 0.95%

CN1CCCC(CN2c3ccccc3Sc3ccccc32)C1 (stereo not given) [mepazine]
inactive: 1 nM -2.3% | 8.33 nM 3.28% | 100 nM 3.56% | 833.33 nM -2.75% | 10000 nM 5.75%

CCCCCCCCCCCCCC(=O)[O-].CCCCCCCCCCCCCC(=O)[O-].N[C@@H]1CCCC[C@H]1N.[Pt+2] [miriplatin]
inactive: 1 nM -0.38% | 8.33 nM -0.15% | 100 nM 0.5% | 833.33 nM -1% | 10000 nM -1.94%

CCN(CC)CCNC(=O)c1cc(S(C)(=O)=O)ccc1OC [tiapride]
inactive: 1 nM 1.6% | 8.33 nM -0.89% | 100 nM -0.61% | 833.33 nM 0.66% | 10000 nM 2.27%

COc1cc(N2CCC(N3CCN(C)CC3)CC2)ccc1Nc1ncc(Cl)c(Nc2ccccc2S(=O)(=O)C(C)C)n1
inactive: 1 nM -0.23% | 8.33 nM -4.02% | 100 nM -0.56% | 833.33 nM -0.6% | 10000 nM -15.5%

CCCCOc1ccc(CC(=O)NO)cc1 [bufexamac]
inactive: 1 nM 0.27% | 8.33 nM -0.68% | 100 nM 0.49% | 833.33 nM 0% | 10000 nM 0.42%

COc1cc(Oc2ccnc3cc(OC)c(OC)cc23)ccc1NC(=O)NC(C)c1nccs1 (stereo not given)
inactive: 1 nM -1.6% | 8.33 nM 0.95% | 100 nM 1.7% | 833.33 nM 0.48% | 10000 nM -1.8%

CC(=O)O[C@]1(C(C)=O)CC[C@H]2[C@@H]3C=C(Cl)C4=CC(=O)CC[C@]4(C)[C@H]3CC[C@@]21C [chlormadinone-acetate]
inactive: 1 nM -13.3% | 8.33 nM -12.7% | 100 nM -10.2% | 833.33 nM -13.4% | 10000 nM -13%

CN(c1ccccc1CNc1nc(Nc2ccc3c(c2)CC(=O)N3)ncc1C(F)(F)F)S(C)(=O)=O
inactive: 1 nM -0.17% | 8.33 nM -0.35% | 100 nM -2.19% | 833.33 nM -5.19% | 10000 nM -15.4%

Nc1cccc(CNC(=O)c2ccc(Oc3ccc(OCc4cccc(F)c4)cc3)nc2)c1
inactive: 1 nM -2.39% | 8.33 nM -0.37% | 100 nM 0.75% | 833.33 nM 0.65% | 10000 nM -2.15%

CCOC(=O)[C@@H](C)Oc1cccc2c(=O)n(CC(=O)Nc3ccc4c(c3)OCCO4)ccc12
inactive: 1 nM -1.29% | 8.33 nM 1.77% | 100 nM 0.7% | 833.33 nM -5.6% | 10000 nM -5.98%

O=C(Nc1ncc(SCCN2CCCC2)s1)[C@]1(c2ccc(S(=O)(=O)C3CC3)cc2)C[C@H]1C1CCCCC1
inactive: 1 nM 1.58% | 8.33 nM -0.96% | 100 nM -2.63% | 833.33 nM -2.76% | 10000 nM -5.6%

CN1C(=O)C[C@@H](C(=O)N[C@@H](Cc2c[nH]cn2)C(=O)N2CCC[C@H]2C(N)=O)NC1=O [taltirelin]
inactive: 1 nM 1.73% | 8.33 nM 3.69% | 100 nM 3% | 833.33 nM 3.21% | 10000 nM 4.65%

O=C(C=Cc1ccccc1)NC(NC(=S)Nc1ccc(Cl)cc1)C(Cl)(Cl)Cl (stereo not given)
inactive: 1 nM 0.51% | 8.33 nM 0.81% | 100 nM -4.17% | 833.33 nM -1.91% | 10000 nM -5.67%

O=C1C[C@@]2(C(=O)N1)C(=O)N(Cc1ccc(Br)cc1F)C(=O)c1cccn12 [ranirestat]
inactive: 1 nM 0.68% | 8.33 nM 1.21% | 100 nM 2.23% | 833.33 nM 3.78% | 10000 nM 1.01%

Cn1c(C#N)ccc1-c1ccc2c(c1)C(C)(C)OC(=S)N2 [tanaproget]
inactive: 1 nM 3.59% | 8.33 nM 4.95% | 100 nM 0.34% | 833.33 nM 3.55% | 10000 nM 1.06%

OCCCNc1cc(-c2ccnc(Nc3cccc(Cl)c3)n2)ccn1
inactive: 1 nM 1.32% | 8.33 nM -0.77% | 100 nM 1.6% | 833.33 nM -16.6% | 10000 nM 11.2%

O=C/C=C/c1ccccc1 [cinnamaldehyde]
inactive: 1 nM 1.16% | 8.33 nM 2.28% | 100 nM 1.04% | 833.33 nM 3.28% | 10000 nM 5.38%

Source: the supplement of paper PMC13380429
